High-throughput results deposited in PubChem BioAssay by SRMLSC.
Only some compounds are listed: those with a hit (about 1.3% of all), similar ones and a draw of the others.
Spn PMK inh – S. pneumoniae PMK inhibition. purified PMK, PK/LDH-coupled NADH absorbance 340 nm. inhibition, % at 10 µM. hit rate 0.49% among 65,000. AID 539;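 active = top-ranked compounds by inhibition in the single 10 µM screen, taking a fixed number of the strongest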;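 also: 0% = full reaction with DMSO carrier and 100% = background rate without enzyme reaction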
NADH coupling – inhibitors of enzymes used to reach an NAD/NADH endpoint; coupled PK/LDH NADH assays, four targets; IC50, µM (top dose mostly 10 µM), for inactives: at the highest dose inhibition; hit rate 0.02% among 65,000; AID 774;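 active = single-dose screening hits from any of four coupled enzyme assays that gave an IC50 when retested across doses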;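 also: the DPM-DC format reads NADH fluorescence rather than 340 nm absorbance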
Spn DPM-DC inh – inhibitors of Streptococcus pneumoniae diphosphomevalonate decarboxylase | AID 556 | calls only at 10 µM | purified DPM-DC, PK/LDH coupled NADH fluorescence | hit rate 0.49% among 65,000;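 active = the 320 compounds with the highest percent inhibition in the single-dose primary screen, excluding strongly autofluorescent ones, cut at about 32% in these data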;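 also: kinetic rate of NADH fluorescence loss reporting ADP formed by the decarboxylase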
MK inhibit – inhibitors of Streptococcus pneumoniae mevalonate kinase; purified MK, PK/LDH-coupled NADH absorbance 340 nm; inhibition, % at 10 µM; hit rate 0.48% among 65,000; AID 555;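 active = ranked among the strongest by inhibition in the single 10 µM screen, a fixed top-ranked set picked for dose follow-up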
Numbers without * were called inactive; i = inactive; . = no result given; + = active, no number; [ ] = another dose, or the depositor's remark.

SMILES	Spn PMK inh	NADH coupling	Spn DPM-DC inh	MK inhibit
Cc1n[nH]c(C)c1N1C(=O)c2cccc3c(N4CCCCCC4)ccc(c23)C1=O	32*	12%	i	5
COC(=O)c1nonc1NCn1nnc2ccccc21	29*	12%	i	7
Nc1nc(N)c2sc3nc4c(cc3c2n1)CCC4	0	13%	+	4
OC1(CN2CCOCC2)C2CN3CCN(C2)CC1(c1ccccc1)C3 (stereo not drawn)	28*	12%	i	9
CC/C(=C\C(=O)c1cccnc1)Nc1ccc(C)c(C)c1	17	11%	i	10
CCOC(=O)CSc1cc(=O)n(C)c2cc(Cl)ccc12	3	16%	+	13
CN(Cc1c(O)ccc2c1oc(=O)c1ccccc12)C1CCCCC1	18	8.8µM*	i	50*
CC(=O)c1ccc2c3c(cccc13)C(=O)N(c1c(C)nn(C)c1C)C2=O	0	2%	i	2
CCCc1nc2ccccc2c(=O)n1/N=C/c1c(C)[nH]n(-c2ccc(C)cc2)c1=O	14	10%	i	5
Cc1nn(-c2ccccc2)c(C)c1C(=O)OCC(=O)Nc1ccc2c(c1)OCO2	9	5%	i	6
CN(C)CCSc1nnc(-c2ccccc2)o1	5	18%	+	5
CCN(CC)CCCN(Cc1cc2cc3c(cc2[nH]c1=O)OCCO3)C(=O)Nc1ccccc1	10	18%	+	9
COC(=O)C1=C(C)N(c2ccc(Cl)c(Cl)c2)C(=O)C1	0	0%	i	0
CN1CCc2c(sc3c2c(=O)n(-c2ccccc2)c2nnc(SCc4ccc(F)cc4)n32)C1	+	5%	i	3
CCN=c1sc(C(=O)NCCc2ccccc2)cc(=O)n1CC	25*	8%	i	0
COc1ccc(S(=O)(=O)Nc2ccc3oc(C)c(C(=O)O)c3c2)cc1	0	3%	i	9
O=C1NCC(O)=C1C=NC12CC3CC(CC(C3)C1)C2	9	7%	i	6
COc1ccc2c(c1OC)CN(C)CCc1cc3c(cc1C(O)C2)OCO3 (stereo not drawn)	25*	12%	i	12
CCOc1ccc(C(C)(C)C)cc1S(=O)(=O)N1CC(C)OC(C)C1 (stereo not drawn)	0	4%	i	11
COCCNC(=O)C(c1ccc(C)o1)N(Cc1ccc(OC)cc1)C(=O)Cn1nnc2ccccc21 (stereo not drawn)	25*	3%	i	0
COc1ccc(CCNC(=O)C2CCCN(c3nn4c(=O)cc(C)nc4s3)C2)cc1OC (stereo not drawn)	23	3%	i	0
CCN(CC)CCN(Cc1cc2cc3c(cc2[nH]c1=O)OCCO3)C(=O)NC1CCCCC1	16	12%	.	8
Cc1ccc(NS(=O)(=O)c2ccc(NC(=O)c3ccc(Br)o3)cc2)c(C)c1	0	0%	i	0
COc1cc(CNc2ccc(N3CCOCC3)c(C(=O)O)c2)ccc1OCC(N)=O	2	7%	+	6
CCOc1cc(CN2CCN(C(=O)c3ccco3)CC2)ccc1OC	0	7%	i	51*
SMILES	Spn PMK inh	NADH coupling	Spn DPM-DC inh	MK inhibit
CC1CN(C(=O)Cc2ccc(-c3ccccc3)cc2)CC(C)O1 (stereo not drawn)	0	0%	i	0
COc1ccc(OC)c(NC(=O)C(CC(=O)O)NCc2ccco2)c1 (stereo not drawn)	11	5%	i	3
Cc1cccc(C)c1NC(=O)C(c1ccccc1)N1CCN(C(=O)c2ccco2)CC1 (stereo not drawn)	18	29%	+	0
COc1cccc(C2/C(=C(\O)c3ccc4c(c3)OCO4)C(=O)C(=O)N2CCN(C)C)c1OC (stereo not drawn)	0	0%	i	0
Cc1ccc2c(C)nc(Nc3nc(CSc4nnnn4-c4ccccc4)cc(=O)[nH]3)nc2c1	8	3%	i	4
O=C(O)Cn1nnc(-c2cccs2)n1	6	6%	i	12
CCN(Cc1cc2cc(C)ccc2[nH]c1=O)C(=O)c1cccc(OC)c1	11	9%	i	6
CCC(=O)N(Cc1cc2cc(OC)ccc2[nH]c1=O)c1cc(C)ccc1C	20	20%	+	7
Cc1cc(C)c(S(=O)(=O)NCc2cn3c(C)csc3n2)cc1C	1	25%	+	8
COC(=O)c1cc(NS(=O)(=O)c2ccc(OC)c(OC)c2)ccc1Cl	10	6%	i	9
CCOC(=O)C1CCCN(Cc2ccccc2OCC)C1 (stereo not drawn)	0	14%	i	41*
O=c1cc(NCc2ccco2)c2ccccc2o1	0	5%	i	6
CCC12CCCN3CCC4(C(=C(C(=O)OC)C1)Nc1ccccc14)C32 (stereo not drawn)	8	5%	i	7
Cc1cc(C)c2[nH]c(=O)c(CN(CC3CCCO3)S(=O)(=O)c3ccc4c(c3)OCCO4)cc2c1 (stereo not drawn)	15	13%	i	18
COc1ccc(N2CCN(C3CC(=O)NC3=O)CC2)cc1 (stereo not drawn)	0	6%	i	11
COc1cc(CN(C)CCc2ccccn2)cc(OC)c1OC	15	22%	i	52*
CC(C)=CCC/C(C)=C/CN(CC(C)O)CC(C)O (stereo not drawn)	0	15%	i	40*
COCc1cc(=O)[nH]c(Nc2nc(C)c3ccc(C)cc3n2)n1	28*	10%	i	0
Cc1ccc(NC(=O)c2c(-c3c(F)cccc3Cl)noc2C)cc1F	0	1%	i	2
Cc1cc(C)c(S(=O)(=O)NCc2cn3c(C)csc3n2)c(C)c1	6	3%	i	4
COc1ccccc1CNc1ccc(N2CCOCC2)c(C(=O)O)c1	3	8%	i	6
COc1ccc(CN(C)CCc2ccccn2)cc1OC	18	9%	i	8
CC(=NCc1ccco1)c1c(C)[nH]n(-c2nc3ccccc3s2)c1=O	12	16%	+	0
COc1cccc(CNC(=O)C2CCCN(c3nn4c(=O)cc(C)nc4s3)C2)c1 (stereo not drawn)	27*	9%	i	0
Cc1ccccc1NC(=O)CN1C(=O)COc2ccc(Cl)cc21	0	0%	i	0
SMILES	Spn PMK inh	NADH coupling	Spn DPM-DC inh	MK inhibit
CC1CC(C)CN(CCCNC(=O)Cn2ncc3c(=O)oc4ccccc4c32)C1 (stereo not drawn)	7	18%	+	10
O=C(COC(=O)Cc1ccc(S(=O)(=O)N2CCOCC2)s1)NCc1ccccc1	13	21%	i	49*
COc1cccc(NC(=O)N2CCN(Cc3nc4ccccc4c(=O)[nH]3)CC2)c1	3	3%	i	5
CCCC(=O)Nc1cccc(NC(=O)CN2CCN(c3ccccc3OC)CC2)c1	27*	3%	i	4
CCOC(=O)CN(C(=O)CSc1nnc2c(n1)[nH]c1ccc(OC)cc12)c1ccc(F)cc1	7	6%	i	10
CCc1ccc(CN(C)CCc2ccccn2)cc1	0	7%	i	52*
CN(C1=NC(=O)C(CC(=O)Nc2ccc(Br)cc2)S1)c1ccc(O)cc1 (stereo not drawn)	2	5%	i	6
